{
  "source": "PubChem BioAssay (NCATS)",
  "note": "Records with an inconclusive call do not appear. Unmarked numbers belong to inactive results. Activity calls are given as the source filed them. The call rests on the fitted dose curve; in most records, active means well fitted cell-killing curve with a large enough effect; inconclusive means small, poorly fitted or top-dose-only effect, or effect the other way; inactive means flat fitted curve, though single readings scatter. On the % scale 0 is the no-effect control and ±100 the full control effect; potency means the concentration at half of the fitted maximal effect.",
  "data": [
    {"test_system": "Es-2", "assay": "Primary qHTS to identify gynecologic anti-cancer compounds using libraries of approved drugs and bioactive compounds (AID 1345084); further: nearly all actives have a fitted effect of over 55% in size", "conditions": "Gynecologic cancer cell panel viability, ATPlite luminescence, 48 h; series mostly up to 57.5 µM; activity change, negative = cytotoxicity: at the top concentration", "outline": "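Five-concentration response, 48 h; readout is ATP-driven luciferase luminescence.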", "values": [
      {"smiles": "Cc1ccnn1-c1ccc(C(=O)N2CCN(S(=O)(=O)c3ccc(Cl)c(C(F)(F)F)c3)CC2)cc1", "activity change, negative = cytotoxicity": "-0.443%"},
      {"smiles": "Fc1ccc(N2CCCCC2)c(NC(=S)c2ccncc2)c1", "activity change, negative = cytotoxicity": "6.49%"},
      {"smiles": "O=C(Cc1c(F)cccc1F)Nc1cc(OCc2ccc(Cl)cc2)ccn1", "activity change, negative = cytotoxicity": "1.92%"},
      {"smiles": "CCN(c1cc(-c2ccc(CN3CCOCC3)cc2)cc(C(=O)NCc2c(C)cc(C)[nH]c2=O)c1C)C1CCOCC1", "activity change, negative = cytotoxicity": "6.6%"},
      {"smiles": "C/C=C(/C)C(=O)O[C@@H]1C[C@@H](OC(=O)CC(C)C)C2(C)C3C(=O)C=C(C)C2C3C1(C)C", "note": "(some centres undefined)", "activity change, negative = cytotoxicity": "10.3% [at 25.3 µM]"},
      {"smiles": "CCOc1cc(C(C)(C)C)ccc1C1=NC(C)(c2ccc(Cl)cc2)C(C)(c2ccc(Cl)cc2)N1C(=O)N1CCN(CCCS(C)(=O)=O)CC1", "note": "(centres undefined)", "activity change, negative = cytotoxicity": "-14.3%"},
      {"smiles": "COc1ccc(S(=O)(=O)N2CCC[C@H]2C(=O)Nc2cc(C)cc(C)c2)cc1", "activity change, negative = cytotoxicity": "-1.51%"},
      {"smiles": "CN(C)C(=O)Nc1cc(-c2ccccc2)ccc1N(C)C", "activity change, negative = cytotoxicity": "-5.94%"},
      {"smiles": "COc1ccc(NC(=O)c2ccc(C(=N)N(C)C)cc2)c(C(=O)Nc2ccc(Cl)cn2)c1", "activity change, negative = cytotoxicity": "3%"},
      {"smiles": "Nc1nccc(-c2c(-c3ccc(F)cc3)ncn2C2CCCCC2)n1", "activity change, negative = cytotoxicity": "-27.5%"},
      {"smiles": "COc1cc(O)c2c(c1)/C=C/C[C@H](O)[C@H](O)C(=O)/C=C\\C[C@H](C)OC2=O", "Potency": "15.8 µM (active)"},
      {"smiles": "CC(C)c1cc(-c2ccc(F)c3ccccc23)nc(N)n1", "activity change, negative = cytotoxicity": "2.15%"},
      {"smiles": "CNc1cccc(CCOc2ccc3c(c2)CN(CC(F)(F)F)C(=O)[C@H](CC(=O)O)C3)n1", "activity change, negative = cytotoxicity": "-4.26%"},
      {"smiles": "OC[C@H]1O[C@@H](OC/C=C/c2ccc(O)cc2)[C@H](O)[C@@H](O)[C@@H]1O", "activity change, negative = cytotoxicity": "-0.698% [at 38.5 µM]"}
    ]}
  ]
}
